Assay results from article PMC10163288.
The list is a sample of the results. No count for the full screen is at hand.

B1: il2ra_site2_2erj_sap_24_mot_HHH_b1_07975_000000000_0001_41_57_H_._HHH_b1_08466_af2_0001_0000800020_0000001_0_0001_af2pred_0001_af2pred (protein)
chain: SSSSSEEEEELKEFIEELVREFGLSEEVQKELEEIARFALEQGIDEEDIKKWLKLFAEETSSSSS
B2: il2ra_site2_3nfp_normal_mot_HHH_b1_01086_af2_000000264_0001_39_53_H_._a6da1dbab15e72488587f943ddaf1f3f_0001_1_af2_0001_0000500054_0000001_0 (protein)
chain: DREELLERIVREKDPRVEELLEEIKEAKERNDEELLEKLAKRLALIAFELGDPEVFALAADLQSI
B3: il2ra_site2_3nfp_normal_mot_HHH_b1_08498_000000146_0001_21_37_H_._HHH_b1_08008_0001_0000100001_0000001_0 (protein)
chain: SSSSDEEHLEAATRLIRAAAWALNDPELERRAEELLEEIKEHGDPELKQELAELTHEAFELSSSS
B4: il2ra_site2_2erj_normal_mot_HHH_b1_05749_af2_000000086_0001_23_39_H_._HHH_b2_01918_0001_0000200007_0000001_0 (protein)
chain: SSSSDELEEEVEELLEEVRRAYEEGDLEEAYRLAVRVFALAAENNDPELQRAVTRLLEELSSSSS
B5: il2ra_site1_3nfp_sap_17_mot_0eddeacbb14b769e73e254714f31e2f9_0001_af2_000000052_0001_37_51_H_._7093d3a5e4329be201a559e39cb9bd18_0001_0001_0000800048_0000001_0_0 … (protein)
chain: SSSDEAKELAEEAIEELERLIKEGDVRAVAETIRRIAKELLELNDPEALELLQREVRKLLRSSSS
B6: il2ra_site1_2b5i_sap_17_mot_2cbe48e66a1f39b3fed734b245ab0a04_0001_000000015_0001_17_31_H_._HHH_b1_01921_0001_0000600034_0000001_0_0001_af2pred_dldesign_0_af2pre … (protein)
chain: SSSSSDVKEVLELFEEANKLFQAGKPEEAKEVLEKALEKAKALGAEAHIRIIESALEQLESSSSS
B7: il2ra_site1_3nfp_sap_12_mot_HHH_b1_07180_af2_000000260_0001_1_19_H_._HHH_b2_06317_af2_0001_0000500010_0000001_0_0001_af2pred_0001_af2pred_1 (protein)
chain: SDEELIKKLVRIAVEQNSPRLLRKILRDFERYTGDPEEAERILEELIEEVLGDPEEARRLVEEAK
B8: il2ra_site1_1z92_normal_mot_c9a8daa1dfea21d1414aecde54be4f54_0001_1_af2_000000024_0001_32_46_H_._0e4f66a3c4b070984708d3e1d5382b02_0001_1_af2_0001_0000100008_000 … (protein)
chain: NVAERLFEQAEELGVPPRAVVLALVSAVHAEDPRLREEAEELLERVRRGELPPEEAVRLLAELLE
B9: il2ra_site1_3nfp_sap_9_mot_HHH_b1_03716_af2_000000235_0001_20_37_H_._HHH_b1_05438_0001_0000400011_0000001_0_0001_af2pred_0001_af2pred_1 (protein)
chain: SSSSTELKELLKIVQRLFEEFNLSEEQAQELLQLAEELAKEGVSLEEIEELLRELAERLSSSSSS
B10: il2ra_site2_3nfp_sap_18_mot_11405e7faed88c9d08fdae67291e590b_0001_1_000000110_0001_14_30_H_._HHH_b2_00163_af2_0001_0000300012_0000001_0_0001 (protein)
chain: SSSSDKHERYLRAALELIERAIREGDHEIARRMLETVKSAAEDNNDEEIEELVEELEELLRSSSS
B11: il2ra_site2_2erj_normal_mot_HHH_b1_03609_af2_000000077_0001_42_55_H_._HHH_b2_01692_0001_0000500006_0000001_0 (protein)
chain: SSSSSEVEEEVREILEEAKHIEDPEEREKVLSKAAELAFENNDFEAWSLVSEVFRELAESSSSSS
B12: il2ra_site2_2erj_normal_mot_6bd1339e93f6fdda22195c76da45ec5d_0001_000000136_0001_37_51_H_._HHH_b2_06260_0001_0000100003_0000001_0_af2pred_0001_af2pred (protein)
chain: SSSSSEDEERVEELLEQAEEAAKRDPEKALHLLFEAMEIALKSDNEELLKLVLEVSHRIAESSSS
B13: il2ra_site2_2erj_normal_mot_HHH_b1_05749_af2_000000010_0001_23_39_H_._HHH_b1_07967_0001_0001100051_0000001_1 (protein)
chain: SSSSDWLEELYRLAVELLRLSSRRDEEEFERVYREIERLVEEFNNESAREILEHIRRLFEGSSSS
B14: il2ra_site1_2b5i_normal_mot_2cbe48e66a1f39b3fed734b245ab0a04_0001_000000015_0001_17_31_H_._HHH_b2_00019_0001_0000500012_0000001_0_af2pred_dldesign_0_af2pred (protein)
chain: SSSSSSDAEAEVERLLEEARKVNPEEAEKLLFKALVVAWAAKDPALVARVEAEAKRLLSSSSSSS
B15: il2ra_site2_3nfp_sap_25_mot_HHH_b2_07498_000000293_0001_1_14_H_._HHH_b1_01574_0001_0000100004_0000001_0_0001_af2pred_0001_1_af2pred_swapped (protein)
chain: SSSSSDEELLEEAKRLLEEGNLEEAFRVLAEAASEAIELGDEELAHEIAALAIEVAEKLGSSSSS
B16: il2ra_site1_1z92_sap_9_mot_HHH_b1_04604_af2_000000029_0001_42_56_H_._3020bb65e3c0c4c1750efda2a61ed53f_0001_1_af2_0001_0000300015_0000001_0_0001 (protein)
chain: SEEYLEEQLRRKLELGNIEDAARALFKFIAAAAGDPEQAEEFLEELLKRAGVPPEVIEKILEEAK
B17: il2ra_site1_2b5i_normal_mot_HHH_b2_00231_000000175_0001_20_36_H_._HHH_b2_07547_0001_0000100002_0000001_0_af2pred_0001_af2pred (protein)
chain: SSSSDVWELYLRASRLFLRGNPEEAERLLEEAIELAERLGDPEIAKQLEEMLRHVRRSLSSSSSS
B18: il2ra_site2_3nfp_sap_20_mot_ce0e691d864d74cc0dee145e42b7b696_0001_1_af2_000000051_0001_34_49_H_._HHH_b1_03816_af2_0001_0000500031_0000001_0_0001 (protein)
chain: SSSSSDEEKLEEARELYEEGNPEEARKILLHLVSEAEEKGDRELLFRIMALANEVAAALISSSSS
B19: il2ra_site2_3nfp_normal_mot_HHH_b1_05918_af2_000000127_0001_23_40_H_._HHH_b1_07797_0001_0000400047_0000001_0 (protein)
chain: SSSSSEAEEYLRAALLLAELALREGDEENARRSLELAIQLAEHKGNPELLEELEELLEEINSSSS
B20: il2ra_site1_3nfp_sap_8_mot_119b7766384adbe86006a62bce89dba1_0001_af2_000000092_0001_18_32_H_._HHH_b2_02632_0001_0000300007_0000001_0_0001 (protein)
chain: SSSSDARELLFEAAEILDELAERGDHEELKRFAEEVIEELEELGNRQAARMIRWLVERALSSSSS
B21: il2ra_site2_3nfp_sap_22_mot_HHH_b2_08245_000000023_0001_41_55_H_._HHH_b2_07283_0001_0000300027_0000001_0_0001 (protein)
chain: SSSSDVEERIEELLKEIEELLEKGDPEEAERLLLEVALLAWETGDFEAFAAVTRLLERVQSSSSS
B22: il2ra_site1_2b5i_sap_18_mot_89dc1dc23437faef961419e82e151d9c_0001_af2_000000202_0001_15_32_H_._9f08b0091ee0dae2b2d48aa630d4ec63_0001_1_0001_0000400022_0000001_0 … (protein)
chain: SSSSSIEELLEAMLELAEELIENGNPEEARAILLLARRAARAHGNPEYVKELERLLRELLSSSSS
B23: il2ra_site2_3nfp_normal_mot_HHH_b1_05158_000000192_0001_1_17_H_._HHH_b1_05195_0001_0000600013_0000001_0_af2pred_0001_af2pred (protein)
chain: SSSSSSDSELTFLLILLEALLEEVDDPEIRELLEEALEELREKKDPEIARKVLKEASEYLSSSSS
B24: il2ra_site2_3nfp_sap_26_mot_HHH_b1_00015_000000185_0001_19_35_H_._HHH_b2_06138_0001_0000600047_0000001_0_0001_af2pred_0001_af2pred (protein)
chain: SSSSSSDEEEEVEKLLEEAKHIEDEFELYAVLADAARIAFELKDEELRRLVKEVRHELSSSSSSS

target: il2ra, P01589; test: yeast display titration
Sequence (P01589 whole entry): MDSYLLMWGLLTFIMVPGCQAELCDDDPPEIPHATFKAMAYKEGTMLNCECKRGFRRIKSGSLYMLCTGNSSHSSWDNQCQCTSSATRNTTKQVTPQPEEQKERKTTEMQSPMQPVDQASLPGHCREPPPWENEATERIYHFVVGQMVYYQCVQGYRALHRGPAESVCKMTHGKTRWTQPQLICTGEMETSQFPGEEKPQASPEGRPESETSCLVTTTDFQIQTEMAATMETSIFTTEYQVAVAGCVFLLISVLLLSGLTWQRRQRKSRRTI

Apparent Kd, inactive:
B1 no binding seen
B2 no binding seen
B3 no binding seen
B4 no binding seen
B5 no binding seen
B6 no binding seen
B7 no binding seen
B8 no binding seen
B9 no binding seen
B10 no binding seen
B11 no binding seen
B12 no binding seen
B13 no binding seen
B14 no binding seen
B15 no binding seen
B16 no binding seen
B17 no binding seen
B18 no binding seen
B19 no binding seen
B20 no binding seen
B21 no binding seen
B22 no binding seen
B23 no binding seen
B24 no binding seen
